Drawing on PubChem BioAssay (EPA / NIEHS), this text covers outcome and AC50 for 2 compounds.

Read-out in assay [1]: solute carrier (SLC22A1), SLC22A1 (gene 6580)
As to the kind of experiment: LTEA_HepaRG_SLC22A1: Life Technologies and Expression Analysis (LTEA) Assay for solute carrier (SLC22A1) using HepaRG (AID 2283524). The following applies: mRNA level, 48 h; actives raise or lower the signal. The method in brief: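 Transcript level of SLC22A1 quantified by qRT-PCR (normalized to three housekeeping genes) after 48 h chemical exposure of HepaRG cells, eight concentrations up to 100 µM, half-log steps, 0.5% DMSO vehicle. Gain or loss relative to DMSO fitted bidirectionally.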

Read-out in assay [2]: Pyruvate Dehydrogenase Kinase 4 (PDK4), PDK4 (gene 5166)
As to the kind of experiment: LTEA_HepaRG_PDK4: Life Technologies and Expression Analysis (LTEA) Assay for Pyruvate Dehydrogenase Kinase 4 (PDK4) using HepaRG (AID 2283525). The note with it: mRNA level, 48 h; actives raise or lower the signal. The method in brief: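 Readout is qRT-PCR of PDK4 transcript, normalized to three housekeeping genes, with bidirectional fitting against 0.5% DMSO vehicle. Differentiated HepaRG cells were treated 48 h in serum-free induction medium, duplicate wells, eight-point half-log series topping at 100 uM.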

Read-out in assay [3]: NAD(P)H dehydrogenase [quinone] 1 (NQO1), NQO1 (gene 1728)
The assay is described as follows: LTEA_HepaRG_NQO1: Life Technologies and Expression Analysis (LTEA) Assay for NAD(P)H dehydrogenase [quinone] 1 (NQO1) using HepaRG (AID 2283526). The note with it: mRNA level, 48 h; actives raise or lower the signal. Put shortly:
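In this assay, gene expression is read by qRT-PCR after 48 h exposure of HepaRG cells to eight concentrations (max 100 uM, half-log) in 0.5% DMSO. Each chemical runs in duplicate, and activity is scored relative to vehicle.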

Read-out in assay [4]: Nuclear factor erythroid 2-related factor 2 (Homo sapiens) (UniProt Q16236)
The assay is described as follows: LTEA_HepaRG_NFE2L2: Life Technologies and Expression Analysis (LTEA) Assay for Nuclear factor erythroid 2-related factor 2 (NFE2L2) Transcription Factor using HepaRG (AID 2283527). The following applies: mRNA level, 48 h; actives raise or lower the signal. Put shortly: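 NFE2L2 transcript level was read by qRT-PCR (housekeeping ACTB/GAPDH/POLR2A normalisation) after 48 h chemical treatment of HepaRG in serum-free induction medium. Duplicate 8-point half-log curves, top 100 uM, 0.5% DMSO vehicle; up- or down-regulation fitted against vehicle.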

Read-out in assay [5]: succinate dehydrogenase complex iron sulfur subunit B (SDHB), SDHB (gene 6390)
As to the kind of experiment: LTEA_HepaRG_SDHB: Life Technologies and Expression Analysis (LTEA) Assay for succinate dehydrogenase complex iron sulfur subunit B (SDHB) using HepaRG (AID 2283528). The note with it: mRNA level, 48 h; actives raise or lower the signal. The method in brief:
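HepaRG cells (~100,000/well, plated 48 h) exposed in duplicate for 48 h in serum-free induction medium to 8-point half-log series from 100 uM in 0.5% DMSO; mRNA by qRT-PCR normalised to ACTB, GAPDH, POLR2A; bidirectional fit versus DMSO.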

Read-out in assay [6]: Signal transducer and activator of transcription 3 (Homo sapiens) (UniProt P40763)
The assay is described as follows: LTEA_HepaRG_STAT3: Life Technologies and Expression Analysis (LTEA) Assay for Signal transducer and activator of transcription (STAT3) using HepaRG (AID 2283529). The note with it: mRNA level, 48 h; actives raise or lower the signal. The method in brief: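 STAT3 transcript quantified by qRT-PCR against three housekeeping genes (ACTB, GAPDH, POLR2A), fitted both directions relative to DMSO. HepaRG cultures exposed 48 h to eight half-log concentrations, top 100 uM, 0.5% DMSO, serum-free induction medium.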

Read-out in assay [7]: solute carrier (SLCO1B1), SLCO1B1 (gene 10599)
The assay is described as follows: LTEA_HepaRG_SLCO1B1: Life Technologies and Expression Analysis (LTEA) Assay for solute carrier (SLCO1B1) using HepaRG (AID 2283530). The note with it: mRNA level, 48 h; actives raise or lower the signal. Put shortly:
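Differentiated human HepaRG cells, plated 48 h, switched to serum-free induction medium and exposed in duplicate for 48 h to 8 half-log concentrations (top 100 uM) in 0.5% DMSO. SLCO1B1 mRNA by TaqMan qRT-PCR, normalized to ACTB/GAPDH/POLR2A.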

Read-out in assay [8]: sulfotransferase 2A1 (SULT2A1), SULT2A1 (gene 6822)
As to the kind of experiment: LTEA_HepaRG_SULT2A1: Life Technologies and Expression Analysis (LTEA) Assay for sulfotransferase 2A1 (SULT2A1) using HepaRG (AID 2283531). The note with it: mRNA level, 48 h; actives raise or lower the signal. Put shortly: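 Differentiated human HepaRG cells in serum-free induction medium were exposed for 48 h to eight half-log concentrations (top 100 uM, 0.5% DMSO). SULT2A1 mRNA was measured by qRT-PCR, normalized to ACTB, GAPDH and POLR2A, and fitted bidirectionally against DMSO.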

Read-out in assay [9]: Transforming Growth Factor (TGFA), TGFA (gene 7039)
As to the kind of experiment: LTEA_HepaRG_TGFA: Life Technologies and Expression Analysis (LTEA) Assay for Transforming Growth Factor (TGFA) using HepaRG (AID 2283532). The note with it: mRNA level, 48 h; actives raise or lower the signal. Put shortly: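 TGFA transcript quantified by qRT-PCR (Fluidigm arrays) against three housekeeping genes, after 48 hours chemical treatment of HepaRG cells. Top concentration 100 uM with half-log dilutions, 8 points, duplicates, 0.5% DMSO.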

Read-out in assay [10]: Transforming Growth Factor (TGFB1), TGFB1 (gene 7040)
As to the kind of experiment: LTEA_HepaRG_TGFB1: Life Technologies and Expression Analysis (LTEA) Assay for Transforming Growth Factor (TGFB1) Transporter using HepaRG (AID 2283533). The note with it: mRNA level, 48 h; actives raise or lower the signal. The method in brief:
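Differentiated human HepaRG cells in serum-free induction medium were exposed in duplicate for 48 h to eight concentrations (top 100 uM, half-log steps, 0.5% DMSO). TGFB1 mRNA was quantified by qRT-PCR, normalized to ACTB, GAPDH, POLR2A, and fitted bidirectionally against DMSO.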

Read-out in assay [11]: TIMP1, TIMP1 (gene 7076)
As to the kind of experiment: LTEA_HepaRG_TIMP1: Life Technologies and Expression Analysis (LTEA) Assay for TIMP1 using HepaRG (AID 2283534). The note with it: mRNA level, 48 h; actives raise or lower the signal. Put shortly: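 Differentiated human HepaRG cells in serum-free induction medium were exposed 48 h to chemicals (8 half-log concentrations, top 100 uM, 0.5% DMSO). TIMP1 mRNA was quantified by TaqMan qRT-PCR, normalized to ACTB/GAPDH/POLR2A; bidirectional fit versus DMSO.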

Read-out in assay [12]: Tumor necrosis factor receptor 1 (TNFRSF1A), TNFRSF1A (gene 7132)
The assay is described as follows: LTEA_HepaRG_TNFRSF1A: Life Technologies and Expression Analysis (LTEA) Assay for Tumor necrosis factor receptor 1 (TNFRSF1A) using HepaRG (AID 2283535). The note with it: mRNA level, 48 h; actives raise or lower the signal. The method in brief: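 Differentiated human HepaRG cells were exposed in duplicate for 48 h in serum-free induction medium to eight concentrations (top 100 uM, half-log steps, 0.5% DMSO). TNFRSF1A mRNA was quantified by qRT-PCR, normalized to ACTB, GAPDH and POLR2A, then fitted bidirectionally against DMSO.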

Read-out in assay [13]: Thyroid Hormone Responsive (THRSP), THRSP (gene 7069)
The assay is described as follows: LTEA_HepaRG_THRSP: Life Technologies and Expression Analysis (LTEA) Assay for Thyroid Hormone Responsive (THRSP) using HepaRG (AID 2283536). The following applies: mRNA level, 48 h; actives raise or lower the signal. Put shortly:
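THRSP transcript quantified by Fluidigm qRT-PCR against three housekeeping genes after 48 h chemical exposure of HepaRG cells in serum-free induction medium; eight-point half-log series, top 100 uM, 0.5% DMSO vehicle, duplicate wells.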

Read-out in assay [14]: Cellular tumor antigen p53 (Homo sapiens) (UniProt P04637)
As to the kind of experiment: LTEA_HepaRG_TP53: Life Technologies and Expression Analysis (LTEA) Assay for Tumor Protein P53 (TP53) using HepaRG (AID 2283537). The following applies: mRNA level, 48 h; actives raise or lower the signal. Put shortly: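 Differentiated HepaRG cells in serum-free induction medium exposed 48 h in duplicate to 8 half-log concentrations, top 100 uM, 0.5% DMSO. TP53 mRNA by TaqMan qRT-PCR (Fluidigm), normalized to ACTB, GAPDH, POLR2A; fitted bidirectionally versus DMSO.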

Read-out in assay [15]: UDP glucuronosyltransferase (UGT1A1), UGT1A1 (gene 54658)
The assay is described as follows: LTEA_HepaRG_UGT1A1: Life Technologies and Expression Analysis (LTEA) Assay for UDP glucuronosyltransferase (UGT1A1) using HepaRG (AID 2283538). The note with it: mRNA level, 48 h; actives raise or lower the signal. Put shortly:
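mRNA induction or loss of UGT1A1, by TaqMan qRT-PCR, in duplicate HepaRG wells after 48 h exposure to half-log dilutions topping at 100 uM; DMSO (0.5%) served as baseline.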

Read-out in assay [16]: UDP glucuronosyltransferase (UGT1A6), UGT1A6 (gene 54578)
As to the kind of experiment: LTEA_HepaRG_UGT1A6: Life Technologies and Expression Analysis (LTEA) Assay for UDP glucuronosyltransferase (UGT1A6) using HepaRG (AID 2283539). The following applies: mRNA level, 48 h; actives raise or lower the signal. Put shortly:
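Human HepaRG cells were dosed for 48 h in serum-free induction medium with 0.5% DMSO vehicle, eight-point half-log series from 100 uM, in duplicate. UGT1A6 mRNA was measured by qRT-PCR, normalized to ACTB, GAPDH, POLR2A, and fitted bidirectionally against DMSO.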

Read-out in assay [17]: X-box binding protein 1 (XBP1), XBP1 (gene 7494)
The assay is described as follows: LTEA_HepaRG_XBP1: Life Technologies and Expression Analysis (LTEA) Assay for X-box binding protein 1 (XBP1) using HepaRG (AID 2283540). The note with it: mRNA level, 48 h; actives raise or lower the signal. Put shortly:
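Differentiated human HepaRG cells in serum-free induction medium were exposed in duplicate for 48 h to eight half-log concentrations up to 100 uM in 0.5% DMSO. XBP1 mRNA was quantified by qRT-PCR, normalised to ACTB, GAPDH and POLR2A, with bidirectional fitting against DMSO.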

A short description of assay [18]: LTEA_HepaRG_LDH_cytotoxicity: Cytotoxicity Assessment in the Life Technologies and Expression Analysis (LTEA) Assay (AID 2283563; active means hit-call score of the fitted dose curve at least 0.9, where 1 is the maximum;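 on AC50: LDH activity released into spent culture medium as a marker of cell death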). The method in brief:
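Differentiated human HepaRG cells, plated 48 h beforehand, were switched to serum-free induction medium and exposed for 48 h to eight half-log concentrations (top 100 uM) in 0.5% DMSO. LDH was measured in spent medium; activity was fitted relative to DMSO vehicle.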

The nature of assay [19]: TOX21_p53_BLA_p2_viability: Viability Assessment in the Tox21 HCT-116 p53 Agonism Beta-lactamase Assay, Phase 2 (AID 2283591; active means hit-call score of the fitted dose curve at least 0.9, where 1 is the maximum;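 further: compound exposure lasted 16 h at 37 °C; actives lower the ATP signal meaning cytotoxicity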). The method in brief:
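Cytotoxicity readout: CellTiter-Glo ATP luminescence, 30 min at room temperature, after the beta-lactamase read. Cells were HCT116 exposed 16 h at 37C to compounds pin-transferred at 217-fold dilution from DMSO stocks.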

Assay [20] is described as follows: ATG_XTT_Cytotoxicity: Cytotoxicity Assessment in the Attagene TRANS-FACTORIAL HepG2 Assay (AID 2283584; active means hit-call score of the fitted dose curve at least 0.9, where 1 is the maximum;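 on AC50: cells exposed to compound for 24 h before reading; active means loss of viability signal versus DMSO baseline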). Put shortly:
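HepG2 human liver cells, transiently transfected with multiple GAL4-UAS reporter units, were dosed and read at 24 h by XTT as cell number. Loss of signal was fitted relative to DMSO negative control baseline.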

Molecules are shown by their SMILES. Several values for one entry are separate records, joined by “and”; a condition that tells them apart may be missing. Equal entries are not always repeated. Results filed as inconclusive are left out. More than one record can exist for a structure, and the calls need not agree. Activity calls are given as the source filed them. How the source made its calls, unless noted: active means hit-call score of the fitted dose curve at least 0.9, where 1 is the maximum; inactive means score below 0.9.

Sequence of Nuclear factor erythroid 2-related factor 2 (Homo sapiens) (Q16236 whole entry, looked up): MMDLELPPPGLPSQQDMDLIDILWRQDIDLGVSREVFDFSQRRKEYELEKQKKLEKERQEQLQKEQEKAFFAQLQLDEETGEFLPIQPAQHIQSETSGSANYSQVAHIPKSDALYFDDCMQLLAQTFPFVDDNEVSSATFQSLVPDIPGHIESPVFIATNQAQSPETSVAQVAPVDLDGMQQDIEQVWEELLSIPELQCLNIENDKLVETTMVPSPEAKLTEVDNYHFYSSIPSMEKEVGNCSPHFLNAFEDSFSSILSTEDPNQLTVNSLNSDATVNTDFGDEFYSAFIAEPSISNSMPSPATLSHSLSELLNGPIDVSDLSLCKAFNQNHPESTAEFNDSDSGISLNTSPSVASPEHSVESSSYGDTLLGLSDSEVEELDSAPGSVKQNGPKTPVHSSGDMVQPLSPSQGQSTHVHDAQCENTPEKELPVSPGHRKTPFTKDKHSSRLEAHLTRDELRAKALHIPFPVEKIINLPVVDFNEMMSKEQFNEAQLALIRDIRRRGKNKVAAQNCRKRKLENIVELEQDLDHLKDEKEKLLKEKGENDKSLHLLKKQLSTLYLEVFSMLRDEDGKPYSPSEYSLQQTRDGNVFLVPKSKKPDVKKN
Sequence of Cellular tumor antigen p53 (Homo sapiens) (P04637 whole entry, looked up): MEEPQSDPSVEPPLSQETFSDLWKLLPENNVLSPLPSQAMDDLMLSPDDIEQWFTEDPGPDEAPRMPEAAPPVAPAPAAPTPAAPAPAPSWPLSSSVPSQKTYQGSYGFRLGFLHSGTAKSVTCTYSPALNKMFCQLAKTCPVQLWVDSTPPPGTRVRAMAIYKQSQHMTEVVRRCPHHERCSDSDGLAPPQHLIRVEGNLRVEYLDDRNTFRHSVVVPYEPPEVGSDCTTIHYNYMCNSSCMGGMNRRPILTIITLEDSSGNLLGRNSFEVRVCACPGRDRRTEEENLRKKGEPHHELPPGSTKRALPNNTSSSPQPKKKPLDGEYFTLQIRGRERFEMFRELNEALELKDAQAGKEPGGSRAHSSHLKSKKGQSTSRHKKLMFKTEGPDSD
Sequence of Signal transducer and activator of transcription 3 (Homo sapiens) (P40763 whole entry, looked up): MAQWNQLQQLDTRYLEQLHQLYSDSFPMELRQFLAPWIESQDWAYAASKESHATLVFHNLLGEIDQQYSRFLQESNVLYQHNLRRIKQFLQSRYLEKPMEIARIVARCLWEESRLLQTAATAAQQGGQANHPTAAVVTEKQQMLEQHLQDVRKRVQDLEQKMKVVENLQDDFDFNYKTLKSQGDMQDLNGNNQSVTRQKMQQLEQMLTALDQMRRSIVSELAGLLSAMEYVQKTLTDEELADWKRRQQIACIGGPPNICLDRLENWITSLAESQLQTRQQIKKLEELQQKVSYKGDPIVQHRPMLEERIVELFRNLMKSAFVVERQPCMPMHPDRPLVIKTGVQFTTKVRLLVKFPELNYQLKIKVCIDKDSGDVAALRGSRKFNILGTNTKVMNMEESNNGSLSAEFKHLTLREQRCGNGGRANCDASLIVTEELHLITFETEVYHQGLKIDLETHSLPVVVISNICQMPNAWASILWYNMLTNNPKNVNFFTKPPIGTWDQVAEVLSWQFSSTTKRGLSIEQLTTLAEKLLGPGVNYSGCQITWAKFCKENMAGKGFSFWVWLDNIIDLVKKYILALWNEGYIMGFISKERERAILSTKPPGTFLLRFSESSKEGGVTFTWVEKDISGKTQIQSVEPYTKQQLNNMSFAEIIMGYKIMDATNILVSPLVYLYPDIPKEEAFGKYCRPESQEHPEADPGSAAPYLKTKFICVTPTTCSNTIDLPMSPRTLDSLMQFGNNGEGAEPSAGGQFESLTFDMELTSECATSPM

For `Nc1cc(Cl)cc(C(=O)O)c1Cl`, the call in assay [1], in [2], in assay [3], in assay [4], in [5] and in [6] was inactive. The compound was classed as inactive in [7], in assay [8], in assay [9], in [10], in assay [11] and in assay [12]. The outcome in [13], in [14], in assay [15], in assay [16], in assay [17] and in assay [18] was inactive. For the same compound, the outcome in assay [19] was inactive.
Usually AC50 stands for the midpoint of the concentration-response curve, whichever way the signal moves. `CCC[CH2][Sn]([Cl])([CH2]CCC)[CH2]CCC`: the AC50 is 1.49 µM (active) in assay [1]; 15.8 µM (active) in assay [3]; 15.3 µM (active) in [6]; 2.3 µM (active) in assay [7]; 1.63 µM (active) in assay [8]; 50 µM (active) in assay [9]. For the same compound, the AC50 was 50 µM (active) in assay [12]; 2.84 µM (active) in assay [13]; 11.6 µM (active) in assay [14]; 3.12 µM (active) in [15]; 12.6 µM (active) in assay [16]; 2.98 µM (active) in assay [18]. The concentration at half-maximal activity (AC50) in assay [20] was 1.8 µM (active); in assay [19], 1.22 µM (active) and 1.04 µM (active). Also, the compound was called inactive in assay [2], in [4], in assay [10], in assay [11], in assay [17] and in [20].
